A number with no mark means an inactive call. Records with an inconclusive call do not appear. Entries that show only a call come without a potency. Activity calls are given as the source filed them. Unless noted, calls come from the whole dose curve; as a rule, active = well fitted curve in the direction sought with a large enough effect in the repeat runs; inconclusive = weak or mixed curves; inactive = no such curve, though single readings can be large; an effect the other way counts as inactive or inconclusive.
Tests used:
[1] = qHTS assay to identify small molecule agonists of the TGF-beta/Smad signaling pathway (AID 1346859; active = well fitted activation curve with a large enough effect in the signal ratio in the repeat runs, not every such curve was filed as active; the % refers to the signal ratio; note: series mostly up to about 77 µM)
In short: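 Each well held 4,000 SBE-bla HEK 293T cells incubated overnight before compound addition; 5 hr later the cleavable FRET substrate went on for 2 hr at room temperature, and fluorescence was read at two emissions.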

[2] = target: Thyrotropin-releasing hormone receptor (Homo sapiens) (UniProt P34981); test: qHTS assay to identify small molecule antagonists of the thyrotropin-releasing hormone receptor (TRHR) signaling pathway (AID 1346877; active = well fitted inhibition curve with a large enough effect in the repeat runs, not every such curve was filed as active; note: series mostly up to about 51 µM)
Sequence of Thyrotropin-releasing hormone receptor (Homo sapiens) (P34981 whole entry, looked up): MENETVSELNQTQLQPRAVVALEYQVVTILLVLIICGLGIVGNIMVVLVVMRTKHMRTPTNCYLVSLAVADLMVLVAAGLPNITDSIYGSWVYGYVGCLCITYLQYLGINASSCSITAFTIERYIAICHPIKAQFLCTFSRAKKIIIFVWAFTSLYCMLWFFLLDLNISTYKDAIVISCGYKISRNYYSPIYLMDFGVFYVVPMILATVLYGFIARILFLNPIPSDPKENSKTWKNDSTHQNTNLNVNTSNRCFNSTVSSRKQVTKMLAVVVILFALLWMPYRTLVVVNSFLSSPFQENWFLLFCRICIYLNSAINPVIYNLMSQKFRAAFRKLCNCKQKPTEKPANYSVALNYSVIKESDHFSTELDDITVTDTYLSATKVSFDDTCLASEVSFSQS
In short: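 TRHR-expressing HEK293 cells loaded with calcium dye for 2 h at 37 C; compounds pre-incubated 5 min at room temperature before TRH challenge at 1 nM final. Intracellular calcium fluorescence read kinetically for 3 min; 15 concentrations in triplicate.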

[3] = target: Thyrotropin-releasing hormone receptor (Homo sapiens) (UniProt P34981); test: qHTS assay to identify small molecule agonists of the thyrotropin-releasing hormone receptor (TRHR) signaling pathway (AID 1346891; calls by dose curve; note: series mostly up to about 58 µM)
In short: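 Screening of agonists relied on calcium signalling in HEK293 cells expressing human TRHR: dye loading 2 h at 37 °C preceded compound addition and a 3-min fluorescence time course.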

[4] = Caspase-3/7 induction in CHO-K1 cells by small molecules, qHTS cell viability counter screen (AID 1346979); note: nearly all actives have a fitted effect of over 35% in size; note: potency is the fitted concentration of half-maximal effect
In short: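 CellTiter-Fluor viability check, qHTS format: wild-type CHO-K1, 16hr compound treatment, 1hr reagent incubation, fluorescence read.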

[5] = Caspase-3/7 induction in CHO-K1 cells by small molecules, qHTS assay (AID 1346980); note: nearly all actives have a fitted effect of over 15% in size
In short: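 Wild-type CHO-K1 cells exposed to compounds for 17hr at 37 C, 5% CO2. Caspase-3/7 activity then measured by Caspase-Glo 3/7 luminescence after 30min at room temperature.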

[6] = Caspase-3/7 induction in HepG2 cells by small molecules, qHTS cell viability counter screen (AID 1346981); note: nearly all actives have a fitted effect of over 30% in size; note: potency is the fitted concentration of half-maximal effect
In short: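 Wild-type HepG2 cells, 2,000/well, settled 5 hr at 37 C, 5% CO2 before compound addition. Viability read by CellTiter-Fluor fluorescence, reagent added after 16 hr compound exposure, then 1 hr at 37C, in the same wells as the caspase read.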

[7] = target: Nuclear receptor subfamily 1 group I member 2 (Homo sapiens) (UniProt O75469); test: Human pregnane X receptor (PXR) small molecule agonists, qHTS assay (AID 1346982); note: nearly all actives have a fitted effect of over 35% in size; note: potency is the fitted concentration of half-maximal effect
Sequence of Nuclear receptor subfamily 1 group I member 2 (Homo sapiens) (O75469 whole entry, looked up): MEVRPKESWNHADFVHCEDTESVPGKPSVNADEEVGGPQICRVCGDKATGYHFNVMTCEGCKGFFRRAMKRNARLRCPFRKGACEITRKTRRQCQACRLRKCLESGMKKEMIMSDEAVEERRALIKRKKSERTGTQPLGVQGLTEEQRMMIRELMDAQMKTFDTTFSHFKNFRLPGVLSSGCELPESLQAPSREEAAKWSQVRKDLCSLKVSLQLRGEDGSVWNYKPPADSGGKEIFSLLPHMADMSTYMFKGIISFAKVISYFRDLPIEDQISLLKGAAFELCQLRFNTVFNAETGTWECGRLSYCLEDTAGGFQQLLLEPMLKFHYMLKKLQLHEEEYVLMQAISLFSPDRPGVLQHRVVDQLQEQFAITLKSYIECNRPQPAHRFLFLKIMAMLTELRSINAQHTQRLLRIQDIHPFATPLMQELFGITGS
In short: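 PXR-Luc HepG2 reporter cells (CYP3A4-driven luciferase) in 5% charcoal-stripped FBS medium, plated 5 h before compound addition, then treated 24 h at 37C. Luciferase read by ONE-Glo luminescence after 30 min at room temperature.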

[8] = Human pregnane X receptor (PXR) small molecule agonists, qHTS cell viability counter screen (AID 1346977); note: nearly all actives have a fitted effect of over 50% in size
In short: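 Tox21 qHTS format; PXR-Luc HepG2, 2,000/well, charcoal-stripped FBS 5%. Cpd exposure 24hr. Read: CellTiter-Fluor fluorescence, multiplexed with luciferase.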

[9] = target: Nuclear receptor subfamily 1 group I member 2 (Rattus norvegicus) (UniProt Q9R1A7); test: Rat pregnane X receptor (rPXR) activation by small molecules, qHTS assay (AID 1346983); conditions: rPXR luciferase reporter cells, One-Glo luminescence, 24 h; max activation: hits give high values; note: nearly all actives have a fitted effect of over 20% in size
Sequence of Nuclear receptor subfamily 1 group I member 2 (Rattus norvegicus) (Q9R1A7 whole entry, looked up): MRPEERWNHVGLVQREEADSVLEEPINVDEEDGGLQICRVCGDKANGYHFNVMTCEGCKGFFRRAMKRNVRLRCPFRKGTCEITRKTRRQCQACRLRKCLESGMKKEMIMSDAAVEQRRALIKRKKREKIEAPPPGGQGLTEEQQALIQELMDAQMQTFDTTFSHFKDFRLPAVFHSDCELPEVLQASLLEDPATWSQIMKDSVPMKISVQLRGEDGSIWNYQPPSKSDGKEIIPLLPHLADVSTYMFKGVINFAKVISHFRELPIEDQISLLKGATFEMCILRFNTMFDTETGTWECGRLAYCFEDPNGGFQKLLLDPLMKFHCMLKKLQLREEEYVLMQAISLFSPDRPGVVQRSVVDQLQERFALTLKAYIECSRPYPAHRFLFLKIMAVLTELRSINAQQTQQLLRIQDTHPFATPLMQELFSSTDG
In short: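 Cell-based rPXR activation assay: rPXR cells, 2,000 per well, rested 5hr at 37 C, then exposed to compounds in DMSO for 24 hr at 37 C. Luciferase activity read by One-Glo luminescence after 30 min at room temperature.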

[10] = Caspase-3/7 induction in HepG2 cells by small molecules, qHTS assay (AID 1346978); note: nearly all actives have a fitted effect of over 15% in size
In short: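 Wild-type HepG2 cells, 2,000/well, settled 5 hr at 37 C and 5% CO2, then compound-treated for 17 hr; caspase-3/7 activity read by luminescent Caspase-Glo 3/7 after 30 min at room temperature.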

CC1=NN(c2ccc(S(=O)(=O)O)cc2)C(=O)C1N=Nc1ccccc1 (stereo unspecified)
outcome [1]: inactive
outcome [2]: inactive
outcome [3]: inactive
Potency [4]: 48.6 µM (active)
outcome [5]: inactive
Potency [6]: 61.1 µM (active)
Potency [7]: inactive

CCCCCCCCC(=O)OCC
outcome [1]: inactive
outcome [2]: inactive
outcome [3]: inactive
Potency [8]: inactive
Potency [4]: inactive
outcome [5]: inactive
Potency [7]: inactive

CC(C)COC(=O)CCCCC(=O)OCC(C)C
outcome [1]: inactive
outcome [2]: inactive
outcome [3]: inactive
Potency [8]: inactive
Potency [4]: inactive
outcome [5]: inactive
Potency [6]: inactive
Potency [7]: inactive

Nc1ccc(S(=O)(=O)NC(=O)c2ccccc2)cc1
outcome [1]: inactive
outcome [2]: inactive
outcome [3]: inactive
Potency [8]: inactive
Potency [4]: inactive
outcome [5]: inactive
Potency [6]: inactive
Potency [7]: inactive
max activation [9]: -3.91%

O=S1(=O)CCCC1
outcome [1]: inactive
outcome [2]: inactive
outcome [3]: inactive
Potency [8]: inactive
outcome [10]: inactive
outcome [5]: inactive
Potency [6]: inactive
Potency [7]: inactive

Cc1nc2n(c(=O)c1CCN1CCC(C(=O)c3ccc(F)cc3)CC1)CCS2
outcome [1]: inactive
outcome [2]: inactive
outcome [3]: inactive
outcome [10]: inactive
Potency [4]: inactive
outcome [5]: inactive
Potency [6]: inactive
Potency [7]: inactive

CCCCCCCCCCCCCC(=O)OC
outcome [1]: inactive
outcome [2]: inactive
outcome [3]: inactive
Potency [8]: inactive
outcome [10]: inactive
outcome [5]: inactive
Potency [6]: inactive
Potency [7]: inactive

O=C(COCCOCCOCC(=O)Nc1c(I)cc(I)c(C(=O)O)c1I)Nc1c(I)cc(I)c(C(=O)O)c1I
outcome [1]: inactive
outcome [2]: inactive
outcome [3]: inactive
Potency [8]: inactive
Potency [4]: inactive
outcome [5]: inactive
Potency [6]: inactive
Potency [7]: inactive

Cc1cc(O)c2c(c1)C(=O)c1cccc(O)c1C2=O
outcome [1]: inactive
outcome [2]: inactive
outcome [3]: inactive
Potency [8]: inactive
Potency [4]: 29.9 µM (active)
outcome [5]: inactive
Potency [6]: inactive

Cc1cccc(NC(=S)N(C)C)c1
outcome [1]: inactive
outcome [2]: inactive
outcome [3]: inactive
outcome [10]: inactive
Potency [4]: inactive
outcome [5]: inactive
Potency [6]: inactive

O=C(O)c1c(Cl)ccc(Cl)c1Cl
outcome [1]: inactive
outcome [2]: inactive
outcome [3]: inactive
Potency [8]: inactive
outcome [5]: inactive
Potency [6]: inactive
Potency [7]: inactive

CC(C)(C)NCCO
outcome [1]: inactive
outcome [2]: inactive
outcome [3]: inactive
Potency [8]: inactive
outcome [10]: inactive
outcome [5]: inactive
Potency [6]: inactive
Potency [7]: inactive

CCC(CO)CO
outcome [1]: inactive
outcome [2]: inactive
outcome [3]: inactive
Potency [8]: inactive
outcome [10]: inactive
outcome [5]: inactive
Potency [6]: inactive
Potency [7]: inactive

C1=CCC(c2ccccc2)CC1 (stereo unspecified)
outcome [1]: inactive
outcome [2]: inactive
outcome [3]: inactive
Potency [8]: inactive
Potency [4]: inactive
outcome [5]: inactive
Potency [6]: inactive
Potency [7]: inactive

O=C1NC2NC(=O)NC2N1 (stereo unspecified)
outcome [1]: inactive
outcome [3]: inactive
Potency [8]: inactive
outcome [10]: inactive
Potency [4]: inactive
outcome [5]: inactive
Potency [6]: inactive
Potency [7]: inactive

COc1ccc(NS(=O)(=O)c2ccc(N)cc2)nn1
outcome [1]: inactive
outcome [3]: inactive
Potency [8]: inactive
outcome [10]: inactive
Potency [4]: inactive
outcome [5]: inactive
Potency [6]: inactive

Cc1ccc(S(=O)(=O)NC(=O)NC2CCCCCCC2)cc1
outcome [1]: inactive
outcome [3]: inactive
Potency [8]: inactive
outcome [10]: inactive
outcome [5]: inactive
Potency [6]: inactive
Potency [7]: inactive
max activation [9]: -1.92%

CCCCCC1CCCC(=O)O1 (stereo unspecified)
outcome [1]: inactive
outcome [3]: inactive
Potency [8]: inactive
outcome [10]: inactive
Potency [4]: inactive
outcome [5]: inactive
Potency [6]: inactive
Potency [7]: inactive

CCCCC(CC)CNC(=O)CC(C)OC(=O)CCC(=O)O (stereo unspecified)
outcome [1]: inactive
outcome [3]: inactive
Potency [8]: inactive
outcome [10]: inactive
Potency [4]: inactive
outcome [5]: inactive
Potency [6]: inactive
Potency [7]: inactive

CC1CCC(C(C)(C)S)C(=O)C1 (stereo unspecified)
outcome [1]: inactive
outcome [3]: inactive
Potency [8]: inactive
outcome [10]: inactive
outcome [5]: inactive
Potency [7]: 61.1 µM (active)

C[Si]1(C)N[Si](C)(C)N[Si](C)(C)N1
outcome [1]: inactive
outcome [3]: inactive
Potency [8]: inactive
outcome [10]: inactive
Potency [4]: inactive
outcome [5]: inactive
Potency [6]: inactive
Potency [7]: inactive
